{"source": "the supplement of paper PMC4840960", "note": "± gives the standard deviation of the averaged measurements.", "data": [{"tested_on": "E18 rat cortical neuron-glia co-culture", "assay": "fiber score / MBP score (myelination specific beyond OL differentiation) (ratio); higher = more myelination-specific MBP alignment", "details": "1 µM; treatment time: 8 days (DIV5-DIV13)", "outline": "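The measure is the ratio of fiber score to MBP score, where fiber score is continuous MBP fiber length per Olig2+ nucleus and MBP score is thresholded MBP area × intensity per Olig2+ nucleus. Primary E18 rat cortical co-cultures received library compounds at 1 or 5 µM in myelination medium from DIV5 to DIV13, then were fixed in 4 % paraformaldehyde and stained for MBP, Olig2 and DAPI before analysis of four 10X fields per well in duplicate wells.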", "values": [{"compound": "O=S(=O)(O)CCS", "note": "[Mesna]", "fiber score / MBP score": 0.768}, {"compound": "C[C@]12CCC(=O)C=C1CC[C@@H]1[C@@H]2[C@@H](O)C[C@@]2(C)[C@H]1CC[C@]2(O)C(=O)CO", "note": "[Hydrocortisone]", "fiber score / MBP score": "0.712 ± 0.026"}, {"compound": "COc1ccc(OC)c(C(O)CNC(=O)CN)c1", "note": "(stereo unspecified) [Midodrine]", "fiber score / MBP score": 0.492}, {"compound": "COc1ccccc1OCC(O)COC(N)=O", "note": "(stereo unspecified) [Methocarbamol]", "fiber score / MBP score": 0.67}, {"compound": "CCN(CC)CCOC(=O)C1(C2CCCCC2)CCCCC1", "note": "[Dicyclomine]", "fiber score / MBP score": 0.616}, {"compound": "CN(CCOc1ccc(NS(C)(=O)=O)cc1)CCc1ccc(NS(C)(=O)=O)cc1", "note": "[Dofetilide]", "fiber score / MBP score": 1.2}, {"compound": "Cc1cccc(Nc2ccncc2S(=O)(=O)NC(=O)NC(C)C)c1", "note": "[Torsemide]", "fiber score / MBP score": 0.837}, {"compound": "O=C1CN(/N=C/c2ccc([N+](=O)[O-])o2)C(=O)N1", "note": "[Nitrofurantoin]", "fiber score / MBP score": 0.819}, {"compound": "CC(Oc1c(Cl)cccc1Cl)C1=NCCN1", "note": "(stereo unspecified) [lofexidine]", "fiber score / MBP score": 0.929}, {"compound": "NCCc1ccc(O)c(O)c1", "note": "[Dopamine]", "fiber score / MBP score": 1.28}, {"compound": "CC(N/C(=N\\C#N)Nc1ccncc1)C(C)(C)C", "note": "(stereo unspecified) [Pinacidil]", "fiber score / MBP score": 0.981}, {"compound": "CN(C)c1ccc(O)c2c1C[C@H]1C[C@H]3[C@H](N(C)C)C(O)=C(C(N)=O)C(=O)[C@@]3(O)C(O)=C1C2=O", "note": "[Minocycline]", "fiber score / MBP score": 0.788}, {"compound": "CCOC(=O)C1=C(C)NC(C)=C(C(=O)OC)C1c1cccc(Cl)c1Cl", "note": "(stereo unspecified) [Felodipine]", "fiber score / MBP score": 1.27}, {"compound": "COc1ccc2cc(CCC(C)=O)ccc2c1", "note": "[Nabumetone]", "fiber score / MBP score": 0.801}, {"compound": "O=[N+]([O-])c1cccc2cn[nH]c12", "note": "[7-Nitroindazole]", "fiber score / MBP score": 0.691}, {"compound": "OCCN1C[C@H](O)[C@@H](O)[C@H](O)[C@H]1CO", "note": "[Miglitol]", "fiber score / MBP score": 0.881}]}]}
